This is an account of results in ChEMBL document CHEMBL5606460, “ASAP - DENV-2 NS2B-NS3 protease fluorescence single point” (2024).

Among all 2,000 compounds or so, about 110 (5.5%) showed an effect of 50% or more. The list comes from a sample in which strong results are over-represented; it also holds similar structures and randomly drawn compounds.

The target in the assay is Genome polyprotein (dengue virus type 2) (UniProt P29990).
Where [1] appears, read: Thailand/16681/1984, Concentration 25.0 uM, Number of replicates 1.0.

Regarding `Cc1nnccc1Cn1cc(C2CCNCC2)c(C)n1`, the inhibition (commonly the drop in the measured response relative to a control, in per cent) is -5.29% (Thailand/16681/1984, Concentration 49.5 uM, Number of replicates 2.0, Standard deviation 1.059758229221688 %); 2.01% (Thailand/16681/1984, Concentration 99.01 uM, Number of replicates 2.0, Standard deviation 7.779121042682183 %); -3.21% (Thailand/16681/1984, Concentration 198.0 uM, Number of replicates 2.0, Standard deviation 1.1444678313445817 %).
Turning to `Cc1cc(CO)c2cccc(C[C@H](NC(=O)[C@@H](N)c3ccsc3)C(=O)O)c2n1`, the inhibition is, setting by setting: (Thailand/16681/1984, Concentration 49.95 uM, Number of replicates 2.0, Standard deviation 1.7977802295531586 %) 8.31%; (Thailand/16681/1984, Concentration 99.9 uM, Number of replicates 2.0, Standard deviation 1.1856845832025373 %) 20.1%.
As to `Cc1cc(CO)c2cccc(Cc3ccccc3NC(=O)c3ccno3)c2n1`, the inhibition is 3.29% (Thailand/16681/1984, Concentration 49.95 uM, Number of replicates 2.0, Standard deviation 3.752588616330447 %) and 6.29% (Thailand/16681/1984, Concentration 99.9 uM, Number of replicates 2.0, Standard deviation 1.45880155634974 %).
Regarding `Cc1cccc(C)c1OC[C@H](C)NC(=O)C1CCN(c2ccc(C=O)cc2)CC1`, the inhibition under setting [1] is 6.86%.
As to `CN(CCS(N)(=O)=O)C(=O)c1cc(Cl)ccc1NS(=O)(=O)c1ccc(Oc2ccccc2Cl)cc1`, the inhibition turned out to be 8.12% (Thailand/16681/1984, Concentration 49.5 uM, Number of replicates 2.0, Standard deviation 3.051075775612508 %); 55.8% (Thailand/16681/1984, Concentration 99.01 uM, Number of replicates 2.0, Standard deviation 2.2523140974306535 %); 97.7% (Thailand/16681/1984, Concentration 198.0 uM, Number of replicates 2.0, Standard deviation 0.05978513602530914 %).
Turning to `CN(c1ccc(Cl)cc1C(N)=O)S(=O)(=O)c1ccc(Oc2ccccc2Cl)cc1`, the inhibition (Thailand/16681/1984, Concentration 49.5 uM, Number of replicates 2.0, Standard deviation 0.11551161483271621 %) was 1.15%; the inhibition (Thailand/16681/1984, Concentration 99.01 uM, Number of replicates 2.0, Standard deviation 0.4161514072882 %) was determined as 3.78%; the inhibition (Thailand/16681/1984, Concentration 198.0 uM, Number of replicates 2.0, Standard deviation 1.5666270190069185 %) is 5.59%.
Take `CNC(=O)c1cc(Cl)ccc1N(C)S(=O)(=O)c1ccc(Oc2ccccc2Cl)cc1`: the inhibition (Thailand/16681/1984, Concentration 49.5 uM, Number of replicates 2.0, Standard deviation 1.1912141654334696 %) was -2.39%; the inhibition (Thailand/16681/1984, Concentration 99.01 uM, Number of replicates 2.0, Standard deviation 1.3706697565683075 %) was -0.121%; the inhibition (Thailand/16681/1984, Concentration 198.0 uM, Number of replicates 2.0, Standard deviation 0.031456216092408736 %) was 3.32%.
For `CCCN(C)C(=O)c1cc(Cl)ccc1NS(=O)(=O)c1ccc(Oc2ccccc2Cl)cc1`, the inhibition came out at 75.9% (Thailand/16681/1984, Concentration 49.5 uM, Number of replicates 2.0, Standard deviation 0.9470295707961462 %); 88.8% (Thailand/16681/1984, Concentration 99.01 uM, Number of replicates 2.0, Standard deviation 0.4835625940830703 %); 93.4% (Thailand/16681/1984, Concentration 198.0 uM, Number of replicates 2.0, Standard deviation 0.2692812727579233 %).
Take `COCCCN(Cc1ccccc1)C(=O)C1CCN(c2ccc(C=O)cc2)CC1`: the inhibition under setting [1] came out at 16.7%.
Take `O=Cc1ccc(N2CCC(C(=O)Nc3cccc(OC(F)(F)F)c3)CC2)cc1`: the inhibition under setting [1] is 12.8%.
Turning to `O=Cc1ccc(N2CCC(C(=O)N3CCN(c4ncc(C(F)(F)F)cc4Cl)CC3)CC2)cc1`, the inhibition under setting [1] was -1.15%.
Regarding `CSCC(=O)Nc1ccc(Cl)c2cccnc12`, the inhibition runs as follows: (Thailand/16681/1984, Concentration 49.95 uM, Number of replicates 2.0, Standard deviation 4.284996583998793 %) -8.76%; (Thailand/16681/1984, Concentration 99.9 uM, Number of replicates 2.0, Standard deviation 5.022059659232943 %) -8.17%.
Take `Cc1c(C(=O)NCc2ccc(Cl)cc2OCCO)ccc(O)c1NC(=O)c1ccncc1F`: the inhibition was -3.14% (Thailand/16681/1984, Concentration 49.5 uM, Number of replicates 2.0, Standard deviation 1.9465984757153059 %); -2.65% (Thailand/16681/1984, Concentration 99.01 uM, Number of replicates 2.0, Standard deviation 1.7394020396248402 %); 0.351% (Thailand/16681/1984, Concentration 198.0 uM, Number of replicates 2.0, Standard deviation 1.2400320592735166 %).
As for `O=Cc1ccc(N2CCC(C(=O)Nc3ccc(Br)cc3O)CC2)cc1`, the inhibition under setting [1] was 31.4%.
As for `O=Cc1ccc(N2CCC(C(=O)Nc3ncc(Br)cc3O)CC2)cc1`, the inhibition under setting [1] turned out to be 52.8%.
As to `Cc1nc(NC(=O)C2CCN(c3ccc(C=O)cc3)CC2)ccc1Br`, the inhibition under setting [1] worked out at 12.1%.
On to `Cc1c(Br)cccc1NC(=O)C1CCN(c2ccc(C=O)cc2)CC1`, for which the inhibition under setting [1] was found to be 13%.
`Cc1ccc2cccc(NC(=O)C3CCN(c4ccc(C=O)cc4)CC3)c2n1`: the inhibition under setting [1] is 50.9%.
Take `O=Cc1ccc(N2CCC(C(=O)Nc3ncc(F)cc3Br)CC2)cc1`: the inhibition under setting [1] came out at 10.9%.
Regarding `O=Cc1ccc(N2CCC(C(=O)Nc3cccc4ccc(O)cc34)CC2)cc1`, the inhibition under setting [1] came out at 35.2%.
As for `O=Cc1ccc(N2CCC(C(=O)Nc3cccc(Br)n3)CC2)cc1`, under setting [1], the inhibition is 92.6%.
Still for that read-out and setting: the value for `O=Cc1ccc(N2CCC(C(=O)Nc3cccc(C(F)(F)F)n3)CC2)cc1` was 13.5%.
For `COC(=O)c1cccc(C(=O)Nc2ccncc2C)c1`, the inhibition was -4.08% (Thailand/16681/1984, Concentration 49.5 uM, Number of replicates 2.0, Standard deviation 0.22567664905073445 %); -3.74% (Thailand/16681/1984, Concentration 99.01 uM, Number of replicates 2.0, Standard deviation 0.2045809712592737 %); -2.98% (Thailand/16681/1984, Concentration 198.0 uM, Number of replicates 2.0, Standard deviation 1.3054913833669988 %).
As for `C[C@@H](c1ccccc1)N(CC1CC1)C(=O)C1CCN(c2ccc(C=O)cc2)CC1`, the inhibition under setting [1] was found to be 13.8%.
As to `O=C(c1csc([C@H]2CCCNC2)n1)N1CC[C@H](c2cccnc2)C1`, the inhibition is -0.499% (Thailand/16681/1984, Concentration 49.5 uM, Number of replicates 2.0, Standard deviation 1.7251582592894925 %); 1.01% (Thailand/16681/1984, Concentration 99.01 uM, Number of replicates 2.0, Standard deviation 2.248532513594862 %); 2.41% (Thailand/16681/1984, Concentration 198.0 uM, Number of replicates 2.0, Standard deviation 1.6393165928155962 %).
